Compounds without any hit were thinned out: in the full panel of roughly 79,000, 15% have a hit. Cut-off read from the data, not from the text of the source: active = growth inhibition above about 70%; inactive = the rest.
Legend:
[1] = NCI Yeast Anticancer Drug Screen. Data for the rad50 strain (AID 155);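 note: 0% = growth of vehicle-only cultures of the same strain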; settings: S. cerevisiae rad50 strain growth inhibition; at 50.0 µM; active compounds read high
Method in brief: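 A DNA repair-deficient yeast mutant serves as the test organism; compound-induced growth inhibition is calculated against vehicle-treated cells.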

[2] = NCI Yeast Anticancer Drug Screen. Data for the mec2-1 strain (AID 157); settings: S. cerevisiae mec2-1 strain, at 50.0 µM, active compounds read high
Method in brief: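 Each compound was tested on mec2-1 yeast, a strain altered in DNA damage repair or cell cycle control. Growth inhibition is reported relative to vehicle.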

[3] = NCI Yeast Anticancer Drug Screen. Data for the sgs1 mgt1 strain (AID 161);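 note: 0% = growth of cultures given vehicle only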; settings: S. cerevisiae sgs1 mgt1 strain, at 50.0 µM, active compounds read high
Method in brief: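 Test agents were incubated with a DNA-repair-mutant yeast strain. Growth was then read and compared against vehicle-treated controls.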

[4] = NCI Yeast Anticancer Drug Screen. Data for the cln2 rad14 strain (AID 165);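 note: 0% = growth equal to vehicle treated cultures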; settings: S. cerevisiae cln2 rad14 strain, at 50.0 µM, active compounds read high
Method in brief: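 Test compounds were added to cln2 rad14 yeast cultures; inhibition of growth was then determined by comparison with vehicle treatment.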

[5] = NCI Yeast Anticancer Drug Screen. Data for the bub3 strain (AID 167); settings: S. cerevisiae bub3 mutant strain, at 50.0 µM, active compounds read high
Method in brief: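 Inhibition values come from growth of compound-treated mutant yeast normalised to vehicle-treated controls.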

[6] = NCI Yeast Anticancer Drug Screen. Data for the mlh1 rad18 strain (AID 175); settings: S. cerevisiae mlh1 rad18 strain growth inhibition; at 50.0 µM; active compounds read high
Method in brief: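 Inhibition values reflect reduced growth of mutant yeast versus vehicle-treated controls following compound exposure; the mutations affect DNA damage repair.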

Measured: growth inhibition

BrC1Cc2ccccc2C(Br)Cc2ccccc21 (stereo unspecified)
inactive: [1] -7.65% | [2] -5.1% | [3] -1.05% | [4] -47.5% | [5] 4% | [6] -9.6%

COC1(OC)C(Cl)=C(Cl)C2C1C1(Cl)C(Cl)=C(Cl)C2(Cl)C1(OC)OC (stereo unspecified)
inactive: [1] 39.9% | [2] 10.1% | [3] 1.7% | [4] 13.6% | [5] 2.2% | [6] 5.3%

Cc1ccc(S(=O)(=O)C23N=NC(C)(C)C2C2CCC3C2)cc1 (stereo unspecified)
inactive: [1] -8.4% | [2] -12% | [3] 1.1% | [4] -59.2% | [5] -50.3% | [6] 3.75%

CCN(CC)CC(C)(C)C(=O)/C=C/c1ccc(OC)cc1
inactive: [1] -3.7% | [2] -8.2% | [3] 7.35% | [4] -5.5% | [5] 0.05% | [6] -7.3%

Cc1cc(=O)[nH]c2c(C)cc(Cl)cc12
inactive: [1] 9.95% | [2] -5.25% | [3] 14.9% | [4] 17.1% | [5] -18.4% | [6] 1.65%

COC(=O)N/N=C(/Cc1occc(=O)c1O)C(=O)Nc1ccc([N+](=O)[O-])cc1[N+](=O)[O-]
inactive: [1] -11.1% | [2] -12.9% | [3] -26.4% | [4] 3.3% | [5] 5.25% | [6] 8.1%

CC(C)N(C(=O)C12C3C4C1(I)C1C2C3(I)C41C(=O)N(C(C)C)C(C)C)C(C)C (stereo unspecified)
inactive: [1] -9.55% | [2] 23.1% | [3] 25.9% | [4] 18.6% | [5] -0.25% | [6] -12.2%

CC1(C)CC(Nc2ccc(Nc3ccccc3)cc2)CC(C)(C)N1
inactive: [1] -4.35% | [2] -6.3% | [3] -11.3% | [4] -9.8% | [5] -2.1% | [6] -19.8%

COC(=O)C1=C(C(=O)OC)N(C(C)C)[C@H]2C(C(=O)OC)=C(C(=O)OC)N(C(C)C)[C@@H]12
inactive: [1] 0.2% | [2] -9.75% | [3] -19.4% | [4] 5.75% | [5] -34.8% | [6] 13.3%

CC1(C2(C)SCCS2)SCCS1
inactive: [1] 11.2% | [2] 2.9% | [3] -1% | [4] 11.2% | [5] -8.55% | [6] 10.5%

CCOc1cc[n+](C)c2ccc(C)cc12
inactive: [1] 13.6% | [2] 12.8% | [3] 11.3% | [4] 16.3% | [5] 21.5% | [6] 26.7%

CCC[N+]1([O-])CCOCC1
inactive: [1] -8.2% | [2] -1.8% | [3] -5.55% | [4] 26.4% | [5] 14.3% | [6] -18.1%

CCCCCCCCCCCCCCCCCCCCCCCCCC(=O)O
inactive: [1] 30.4% | [2] -20.2% | [3] 32.5% | [4] 4.5% | [5] 23.9% | [6] 4.95%

Nc1nc(N)c(N=Nc2ccc([N+](=O)[O-])cc2)c(=O)[nH]1
inactive: [1] -0.9% | [2] -16.9% | [3] -12% | [4] 9% | [5] 0.7% | [6] -3.9%

ClCCc1ccccc1CC1=NCCc2ccccc21
inactive: [1] 18.6% | [2] -26.4% | [3] -23.7% | [4] 6.3% | [5] -12.8% | [6] 54.8%

O=C(NCCCCCCNC(=O)OCCSCCn1cc(C(=O)NC(=O)OCc2ccccc2)c(=O)[nH]c1=O)OCCSCCn1cc(C(=O)NC(=O)OCc2ccccc2)c(=O)[nH]c1=O
inactive: [1] -21.3% | [2] -23.6% | [3] 2.6% | [4] 2.55% | [5] 15.1% | [6] -9.95%

C1CCC(C2CCC(C3CCCCC3)CC2)CC1 (stereo unspecified)
inactive: [1] -14.1% | [2] -8.75% | [3] -9.55% | [4] -45.6% | [5] 6.35% | [6] 6.15%

Nc1ccc2c(c1)-c1ccccc1C2O (stereo unspecified)
inactive: [1] -1.2% | [2] -19.1% | [3] -37.8% | [4] -60.9% | [5] -17.1% | [6] -16.4%

N#C/C(=C/C=C/c1ccco1)C(N)=O
inactive: [1] 9.9% | [2] 1.65% | [3] 15.6% | [4] 10.6% | [5] -6.25% | [6] 13.4%

OCc1c(CO)c2cccn2c2c1cnn2-c1ccccc1
inactive: [1] 11.3% | [2] 1.45% | [3] 23.9% | [4] -64.9% | [5] -8.2% | [6] 11.2%

O=C1NC(=S)N/C1=C\c1cccs1
inactive: [1] -20.6% | [2] -7.25% | [3] 15.4% | [4] -19.9% | [5] -7.35% | [6] -44.6%

O=c1nc(Oc2ccccc2)nc2c3ccccc3ccn12
inactive: [1] -5.4% | [2] 16.1% | [3] 11.9% | [4] -9.9% | [5] 18.8% | [6] 24.4%

Clc1cc2nc(C3CCCO3)[nH]c2cc1Cl (stereo unspecified)
inactive: [1] 24.3% | [2] 2.15% | [3] 29.5% | [4] 5% | [5] 19.9% | [6] 55.2%

Cc1ccc(NC(=O)OCCN(C)C)cc1Cl
inactive: [1] -6.75% | [2] -25.8% | [3] 16.4% | [4] 11.1% | [5] 8.2% | [6] -4.6%

COc1ccc(C2CCCCCC2OS(=O)(=O)c2ccc(C)cc2)c(OC)c1OC (stereo unspecified)
inactive: [1] 1.75% | [2] -4.55% | [3] -7.15% | [4] -14.8% | [5] 8.45% | [6] -9%

COc1ccc(-c2cc(=O)c3cc(O)ccc3o2)c(OC)c1OC
inactive: [1] 8% | [2] 16% | [3] 11.4% | [4] -6.95% | [5] -6.5% | [6] -10.8%

COC(=O)OC/C=C\COC(=O)OC
inactive: [1] 5.8% | [2] -4.05% | [3] -13.6% | [4] -11.4% | [5] 4.55% | [6] 13.6%

CC(=O)Oc1cc(N(C)C)ccc1SC(Cl)(Cl)Cl
inactive: [1] -14.7% | [2] -17.9% | [3] -12.1% | [4] -61.6% | [5] 22.6% | [6] -25.6%

COc1ccc(OCc2nc3cc(C(F)(F)F)ccc3nc2-c2ccccc2)cc1
inactive: [1] -2.65% | [2] 3.45% | [3] 11.2% | [4] 5.2% | [5] 25.9% | [6] -70.4%

N#CC(=Nc1cc(Cl)cc(Cl)c1)C1=C(O)c2ccccc2C1=O
inactive: [1] 5.75% | [2] 0.6% | [3] 30.1% | [4] 14.1% | [5] 35.9% | [6] 11%

CCCCOS(=O)(=O)c1ccc([N+](C)(C)C)cc1
inactive: [1] 3.9% | [2] 1.75% | [3] -10.6% | [4] 12.2% | [5] 0.6% | [6] -7%

CCCNC(=O)CCC(=O)NS(=O)(=O)c1ccc(Cl)cc1
inactive: [1] -14.4% | [2] -3.05% | [3] 16.5% | [4] -16.4% | [5] 16.1% | [6] 7.15%

CC(C)N(CC(=O)NC(=O)c1ccccc1)C(C)C
inactive: [1] -2.85% | [2] -6.45% | [3] -3.55% | [4] -32.9% | [5] 0.05% | [6] -2.6%

CCN(CC)CCCCCOC(=O)c1cccc(N)c1
inactive: [1] -5.8% | [2] 0.35% | [3] -16.6% | [4] -45.9% | [5] 27.2% | [6] -10.1%

Cc1ccc2nc(-c3cccc([N+](=O)[O-])c3)c(N=O)n2c1
inactive: [1] -0.7% | [2] 4.35% | [3] 1.05% | [4] -14.9% | [5] 2.1% | [6] 21.2%

Fc1c(F)c(F)c(CCc2c(F)c(F)c(F)c(F)c2F)c(F)c1F
inactive: [1] 11.2% | [2] -8.2% | [3] 15.9% | [4] -39.1% | [5] -41.4% | [6] 19.2%

COc1ccc(C(CC(=O)O)c2ccccc2)cc1 (stereo unspecified)
inactive: [1] -31.4% | [2] -42.6% | [3] -2.55% | [4] -14.4% | [5] -29.8% | [6] -28.6%

CC(C)=NOC(=O)Nc1cccc2c1OCO2
inactive: [1] -30.3% | [2] -19.4% | [3] -12% | [4] -14.8% | [5] -35.5% | [6] 4.25%

CC12CCc3ccccc3C1=NNC(=O)C2 (stereo unspecified)
inactive: [1] -3.2% | [2] -7.55% | [3] 19.6% | [4] -6.45% | [5] -5.85% | [6] -6.15%

CN1C(=O)CC(c2cccc(C3CC(=O)N(C)C3=O)n2)C1=O (stereo unspecified)
inactive: [1] -18.6% | [2] -23.7% | [3] -17.6% | [4] -5.8% | [5] -11.7% | [6] -13.7%

CC(NC(=O)OC(C)(C)C)C(=O)C(N)=O (stereo unspecified)
inactive: [1] -16.2% | [2] 2.7% | [3] -27.9% | [4] 19.1% | [5] 8.25% | [6] -11.5%
